Measurements taken from PubChem BioAssay (NCI).
The panel holds about 83,000 compounds, 20% with a hit somewhere; the sample as a whole holds those more often.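 How to read the values: 0–100, growth inhibition (40 = 60% inhibited); 0, no net growth; -100 to 0, cell death (-40 = 40% of starting cells died; -100 = all dead).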 Calls of active or inactive are those of the source. Rule for the calls: active = growth percent below 10; inactive = the rest.

What was measured:
Experiment in all cases: NCI-60 one-dose screen, 48 h (100 = growth as untreated, 0 = no growth, -100 = all killed)
EKVX NSCLC = details: 10 µM unless noted
SN12C renal = details: 10 µM unless noted
UO-31 renal = details: 10 µM unless noted
TK-10 renal = details: 10 µM unless noted
ACHN renal = details: 10 µM unless noted
CAKI-1 renal = details: 10 µM unless noted
A498 renal = details: 10 µM unless noted
CCRF-CEM leukemia = details: 10 µM unless noted
MOLT-4 leukemia = details: 10 µM unless noted
SR leukemia = details: 10 µM unless noted
RPMI-8226 leukemia = details: 10 µM unless noted
OVCAR-8 ovarian = details: 10 µM unless noted
OVCAR-5 ovarian = details: 10 µM unless noted
SK-OV-3 ovarian = details: 10 µM unless noted
IGROV1 ovarian = details: 10 µM unless noted
OVCAR-3 ovarian = details: 10 µM unless noted
HS 578T breast = details: 10 µM unless noted
NCI/ADR-RES ovarian = details: 10 µM unless noted
OVCAR-4 ovarian = details: 10 µM

Measured: growth

C=C(C)[C@@H]1CC[C@]2(C(=O)NCCCN)CC[C@]3(C)[C@H](CC[C@@H]4[C@@]5(C)CC[C@H](O)C(C)(C)[C@@H]5CC[C@]43C)[C@@H]12
active: EKVX NSCLC -15.7% [100 µM] | SN12C renal -34.7% [100 µM] | UO-31 renal -34.3% [100 µM] | TK-10 renal -32.2% [100 µM] | ACHN renal -49.2% [100 µM] | CAKI-1 renal -54.5% [100 µM] | A498 renal -44.8% [100 µM] | CCRF-CEM leukemia 1.39% [100 µM] | MOLT-4 leukemia 2.76% [100 µM] | RPMI-8226 leukemia -6.66% [100 µM] | OVCAR-8 ovarian -3.81% [100 µM] | OVCAR-5 ovarian -47.7% [100 µM] | SK-OV-3 ovarian -27.2% [100 µM] | IGROV1 ovarian -6.94% [100 µM] | OVCAR-3 ovarian -45.9% [100 µM] | HS 578T breast -4.98% [100 µM] | NCI/ADR-RES ovarian -9.52% [100 µM]
inactive: SR leukemia 23.7% [100 µM]

COc1cc2c(c(Br)c1N)-c1cc(Br)c(N)cc1C2=O
inactive: EKVX NSCLC 34.8% | UO-31 renal 51.7% | TK-10 renal 27.2% | ACHN renal 57.6% | CAKI-1 renal 74.3% | A498 renal 61.7% | CCRF-CEM leukemia 86% | MOLT-4 leukemia 97.2% | RPMI-8226 leukemia 85.9% | OVCAR-8 ovarian 29.1% | OVCAR-5 ovarian 16.3% | OVCAR-4 ovarian 22.2% | SK-OV-3 ovarian 74.5% | IGROV1 ovarian 31.9% | OVCAR-3 ovarian 83.4% | HS 578T breast 38.1% | NCI/ADR-RES ovarian 47.8%

C=C(C)C1CCC2(C(=O)O)CCC3(C)C(CCC4C5(C)CCC(OC(=O)NCc6ccccc6)C(C)(C)C5CCC43C)C12 (centres undefined)
inactive: EKVX NSCLC 29.1% | SN12C renal 42.3% | UO-31 renal 40.3% | TK-10 renal 59.2% | ACHN renal 30.3% | CAKI-1 renal 16.1% | A498 renal 56.3% | CCRF-CEM leukemia 36.6% | MOLT-4 leukemia 29.4% | SR leukemia 41.7% | OVCAR-8 ovarian 45.5% | OVCAR-5 ovarian 75.6% | OVCAR-4 ovarian 30.7% | SK-OV-3 ovarian 68.9% | OVCAR-3 ovarian 19% | HS 578T breast 84.7% | NCI/ADR-RES ovarian 44.8%
active: RPMI-8226 leukemia 8.22%

Cc1ccccc1OC(=O)c1cccc(Cl)c1
inactive: EKVX NSCLC 99.2% | SN12C renal 110% | UO-31 renal 80.2% | ACHN renal 107% | CAKI-1 renal 109% | A498 renal 90.5% | CCRF-CEM leukemia 98% | SR leukemia 97.3% | RPMI-8226 leukemia 98.8% | OVCAR-8 ovarian 112% | OVCAR-5 ovarian 104% | OVCAR-4 ovarian 112% | SK-OV-3 ovarian 137% | IGROV1 ovarian 104% | OVCAR-3 ovarian 109% | NCI/ADR-RES ovarian 108%

C[C@H]1[C@H](C)CC[C@]2(C(=O)O)CC[C@]3(C)C(=CC[C@@H]4[C@@]5(C)C/C(=C/c6ccco6)C(=O)C(C)(C)[C@@H]5CC[C@]43C)[C@H]12
inactive: SR leukemia 31.2% [100 µM]
active: EKVX NSCLC -68.4% [100 µM] | SN12C renal -56% [100 µM] | UO-31 renal -99.5% [100 µM] | TK-10 renal -73.4% [100 µM] | ACHN renal -97.9% [100 µM] | CAKI-1 renal -74.6% [100 µM] | A498 renal -56.2% [100 µM] | CCRF-CEM leukemia -26.4% [100 µM] | MOLT-4 leukemia -10.8% [100 µM] | RPMI-8226 leukemia -19.3% [100 µM] | OVCAR-8 ovarian -19% [100 µM] | OVCAR-5 ovarian -48.8% [100 µM] | SK-OV-3 ovarian -17.3% [100 µM] | IGROV1 ovarian -59.6% [100 µM] | OVCAR-3 ovarian -74.5% [100 µM] | HS 578T breast -13.9% [100 µM] | NCI/ADR-RES ovarian -58.9% [100 µM]

Cc1ccc(-c2cc(-c3ccc(C)cc3)nc(N3CCN(CCNc4ccnc5cc(Cl)ccc45)CC3)n2)cc1
inactive: EKVX NSCLC 74% | SN12C renal 34.7% | ACHN renal 72.9% | CAKI-1 renal 32.7% | A498 renal 47.1% | MOLT-4 leukemia 38.9% | RPMI-8226 leukemia 19.4% | OVCAR-8 ovarian 25.4% | OVCAR-5 ovarian 79.4%
active: UO-31 renal -27.8% | TK-10 renal 0.923% | CCRF-CEM leukemia 8.72% | SR leukemia -1.09% | OVCAR-4 ovarian -59.4% | IGROV1 ovarian 5.07% | OVCAR-3 ovarian -53.6% | HS 578T breast -22.6% | NCI/ADR-RES ovarian 6.51%

O=C(OCc1ccc2c(Cl)cc(Cl)c(O)c2n1)N1CCN(C(=O)c2cc3cc(F)ccc3[nH]2)CC1
inactive: EKVX NSCLC 94.5% | SN12C renal 30.1% | UO-31 renal 33.4% | TK-10 renal 63.7% | ACHN renal 26.7% | CAKI-1 renal 14.8% | CCRF-CEM leukemia 13.4% | MOLT-4 leukemia 17.3% | SR leukemia 16.7% | RPMI-8226 leukemia 21.4% | OVCAR-5 ovarian 40.7% | OVCAR-4 ovarian 40% | SK-OV-3 ovarian 19.3% | IGROV1 ovarian 11.2% | HS 578T breast 12.5%
active: A498 renal -13.1% | OVCAR-8 ovarian 7.64% | OVCAR-3 ovarian -44.1% | NCI/ADR-RES ovarian 2.35%
